# Source: PubChem BioAssay (EPA / NIEHS)
# Where “and” joins values, the source holds several entries; their conditions need not be identical. Equal values may be shown once. Inconclusive results are not listed. Calls of active or inactive are those of the source. Rule for the calls: active = hit-call score of the fitted dose curve at least 0.9, where 1 is the maximum; inconclusive = response in the unintended direction; inactive = score below 0.9.
# Target: Peroxisome proliferator-activated receptor gamma (Homo sapiens) (UniProt P37231)
# Test: ATG_PPARg_TRANS: Attagene TRANS-FACTORIAL HepG2 Assay for human Peroxisome Proliferator-activated Receptor-gamma (PPARg) (AID 2283007)
# Experimental: ATG_TRANS is a cell-based, multiplexed-readout assay that uses HepG2, a human liver cell line, with measurements taken at 24 hours after chemical dosing in a 24-well plate.ATG_PPARg_TRANS is one of 30 assay component(s) measured or calculated from the ATG_TRANS assay. It is designed to make measurements of mRNA induction, a form of inducible reporter, as detected with fluorescence intensity signals by Reverse transcription polymerase chain reaction (RT-PCR) and Capillary electrophoresis technology.Data from the assay component ATG_PPARg_TRANS was analyzed into 1 assay endpoint. This assay endpoint, ATG_PPARg_TRANS, was analyzed in the positive analysis fitting direction relative to DMSO as the negative control and baseline of activity. Using a type of inducible reporter, measures of mRNA for gain-of-signal activity can be used to understand the reporter gene at the transcription factor-level as they relate to the gene PPARG. Furthermore, this assay endpoint can be referred to as a primary readout, because this assay has produced multiple assay endpoints where this one serves a reporter gene function. To generalize the intended target to other relatable targets, this assay endpoint is annotated to the nuclear receptor intended target family, where the subfamily is non-steroidal.
# Human liver HepG2 cells are transiently transfected with multiple reporter transcription units (MRTUs) in 6-well plates using FuGene 6 reagent (Roche; 3 ml FuGene/1 mg DNA). The MRTU constructs are regulated by a cis-regulating element (promoter). […] A major difference between the CIS and TRANS system is that in CIS activities of endogenous TFs are measured, whereas the TRANS assay evaluates changes in activities of exogenous, chimeric NR-Gal4 proteins. […] At the end of 24 hour incubation, total RNA was isolated using TriZol reagent (Invitrogen). The isolated RNA is then reverse-transcribed using oligo(dT) primer and Mo-MLV reverse transcriptase (Invitrogen) with DNAse I (Ambion) treatment for 30 min. The one-tenth of the produced cDNA was amplified by PCR using Taq DNA polymerase (Invitrogen) and two reporter sequence-specific primers. The PCR products were fluorescently labeled by primer extension with 6-arboxyfluorescein (6-FAM) 5'-labeled reporter sequence-specific primer (2 min at 95 C, 20 s at 68 C and 10 min at 72 C) and these products were digested with 5U of HpaI (New England Biolabs) for 2h at 37 C. The fragments were purified using Qiaquick PCR columns (Qiagen), analyzed on an ABI 3130xL genetic analyzer (Applied Biosystems) with peak positions identified by using a set of X-rhodamine (ROX)-labeled MapMarker1000 molecular weight standards (BioVentures). The raw capillary electrophoresis data was processed using Attagraph software (Attagene).
# Peroxisome proliferator-activated receptor gamma (Homo sapiens), sequence (P37231 whole entry, looked up): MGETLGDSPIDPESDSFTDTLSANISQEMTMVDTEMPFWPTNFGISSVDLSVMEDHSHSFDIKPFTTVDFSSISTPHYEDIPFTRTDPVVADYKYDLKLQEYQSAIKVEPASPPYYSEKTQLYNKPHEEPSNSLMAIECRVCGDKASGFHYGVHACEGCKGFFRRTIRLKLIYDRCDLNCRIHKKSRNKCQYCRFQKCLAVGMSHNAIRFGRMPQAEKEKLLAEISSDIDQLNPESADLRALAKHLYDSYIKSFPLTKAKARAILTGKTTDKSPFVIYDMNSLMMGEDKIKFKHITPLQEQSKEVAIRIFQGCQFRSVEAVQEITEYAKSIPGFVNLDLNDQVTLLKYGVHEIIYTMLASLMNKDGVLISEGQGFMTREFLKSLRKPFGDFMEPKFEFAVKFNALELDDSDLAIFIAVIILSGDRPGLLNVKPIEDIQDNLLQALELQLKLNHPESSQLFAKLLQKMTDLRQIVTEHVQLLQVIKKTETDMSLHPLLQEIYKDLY
Compound,AC50,outcome
OC(O)(C(F)C(O)(O)C(F)(F)F)C(F)(F)F,150 µM (active) and 94.2 µM (active),–
COc1cc(C(C)C)c2c(c1)S(=O)(=O)N(COc1cc(=O)n3cccc(OCCN4CCCCC4)c3n1)C2=O,2.75 µM (active),–
OC[C@H]1O[C@@](CO)(O[C@H]2O[C@H](CO)[C@@H](O)[C@H](O)[C@H]2O)[C@@H](O)[C@@H]1O,–,inactive
CCN(CC)C(=S)SSC(=S)N(CC)CC,–,inactive
CC(C)C(=O)Nc1ccc([N+](=O)[O-])c(C(F)(F)F)c1,49 µM (active),–
C[Si](C)(C)C(F)(F)C(F)(F)C(F)(F)F,–,inactive
O=S(=O)(O)CCC(F)(F)C(F)(F)C(F)(F)C(F)(F)C(F)(F)C(F)(F)F,–,inactive
COS(C)(=O)=O,–,inactive
CCCCN1C(=O)[C@@H]([C@H](O)C2CCCCC2)NC(=O)C12CCN(Cc1ccc(Oc3ccc(C(=O)O)cc3)cc1)CC2,–,inactive
O=C(NO)C1(NS(=O)(=O)c2ccc(Oc3ccc(F)cc3)cc2)CCOCC1,–,inactive
FC(F)=C(F)C(F)(F)C(F)(F)C(F)(F)C(F)(F)C(F)(F)C(F)(F)F,–,inactive
NC(=O)NN=Cc1ccc([N+](=O)[O-])o1,–,inactive
NC(=O)N1c2ccccc2C=Cc2ccccc21,–,inactive
NC(=O)N(O)[C@@H]1COc2cc(OCc3ccccc3)ccc21,–,inactive
CCCOc1ccc(S(=O)(=O)N2CCN(CC)CC2)cc1-c1nc2c(CC)n(Cc3ccccn3)nc2c(=O)[nH]1,7.76 µM (active),–
CCCCCCOC(=O)CC(CC(=O)OCCCCCC)(OC(=O)CCC)C(=O)OCCCCCC,–,inactive
OCc1ccccc1,–,inactive
O=C1CN(N=Cc2ccc([N+](=O)[O-])o2)C(=O)N1,–,inactive
COc1cc2c(c(OC)c1OC)-c1ccc(OC)c(=O)cc1[C@@H](NC(C)=O)CC2,–,inactive
NNC(=O)c1ccncc1,–,inactive

Compound,AC50,outcome
CCCCC(CC)C(=O)OCCOCCOCCOC(=O)C(CC)CCCC (stereo not given),–,inactive
Cn1c(=O)c2[nH]cnc2n(C)c1=O,–,inactive
Cc1cccc(O)c1C,–,inactive
O=C(Cl)C(F)(F)C(F)(F)C(F)(F)C(=O)Cl,–,inactive
Cc1ncc([C@@H](CCCCCCc2ccc3c(n2)NCCC3)CC(=O)O)cn1,100 µM (active),–
CCCCCCCC1CCC(=O)O1 (stereo not given),–,inactive
CCCCCCCCCCCCCCO,–,inactive
CCCc1ccccc1,–,inactive
CCOc1ccc2[nH]cc(C(=O)NCc3ccccc3)c(=O)c2n1,–,inactive
CC(C)CCCCCCOC(=O)C1CCCCC1C(=O)OCCCCCCC(C)C (stereo not given),–,inactive
O=C(N[C@H](CO)[C@H](O)c1ccc([N+](=O)[O-])cc1)C(Cl)Cl,–,inactive
NCC(F)(F)C(F)(F)C(F)(F)C(F)(F)F,–,inactive
OCCC(F)(F)C(F)(F)C(F)(F)C(F)(F)F,–,inactive
O=C(O)c1ccc2c(c1)nc(C(=O)NC1CCN(C3CC3)CC1)n2Cc1cc(-c2ccc(Cl)s2)on1,1.03 µM (active),–
C=CCc1cc(S(=O)(=O)c2ccc(O)c(CC=C)c2)ccc1O,9.21 µM (active),–
CCCCOC(=O)c1ccccc1,–,inactive
FC(F)(F)COC(OCC(F)(F)F)OCC(F)(F)F,–,inactive
FC(F)(F)C(F)(F)C(F)(F)C(F)(F)C(F)(F)C(F)(F)I,88 µM (active) and 106 µM (active),–
CC(=O)c1ccccc1,–,inactive
O=c1[nH]cnc2c1ncn2[C@H]1CC[C@@H](CO)O1,–,inactive
